Measured values published in PubChem BioAssay (Tox21).
Results filed as inconclusive are left out. Where a call stands in place of a potency, no number is given. Unmarked numbers belong to inactive results. Active and inactive are the calls of the source. Calls follow the shape of the dose curve; as a rule, active = well fitted cell-killing curve with a large enough effect in the repeat runs; inconclusive = weak or mixed curves, or effect the other way; inactive = flat fitted curve, though single readings scatter.

Assay: Nuclear factor erythroid 2-related factor 2/antioxidant responsive element (Nrf2/ARE) small molecule agonists: qHTS cell viability counter screen in human keratinocytes (AID 1919968); also: nearly all actives have a fitted effect of over 55% in size
Conditions: KeratinoSens HaCaT ARE cells viability, CellTiter-Fluor, 24 h; series mostly up to 92.4 µM
Method in brief: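 Seed 1,500 KeratinoSens cells per well, then incubate 5 h at 37 C/5% CO2. Add compounds in DMSO and incubate 23 h. Add CellTiter-Fluor, wait 1 h and read fluorescence.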
In the case of O=c1[nH]c(=O)n([C@H]2C[C@H](O)[C@@H](CO)O2)cc1I, the Potency is reported as “inactive”.
In the case of CC[N+](CC)(CC)CCOc1cccc(OCC[N+](CC)(CC)CC)c1OCC[N+](CC)(CC)CC, the Potency is reported as “inactive”.
For C[N+]1(C)[C@@H]2CC(OC(=O)[C@H](CO)c3ccccc3)C[C@H]1[C@@H]1O[C@@H]12 (some centres undefined), the Potency was “inactive”.
In the case of C[C@@H]1C[C@H]2[C@@H]3CCC4=CC(=O)C=C[C@]4(C)[C@@]3(F)[C@@H](O)C[C@]2(C)[C@H]1C(=O)CO, the Potency is reported as “inactive”.
For C[C@H]1C[C@H]2[C@@H]3CCC4=CC(=O)C=C[C@]4(C)[C@@]3(F)[C@@H](O)C[C@]2(C)[C@@]1(O)C(=O)COP(=O)(O)O, the Potency was “inactive”.
For CCOC(=O)OC(C)OC1=C(C(=O)Nc2ccccn2)N(C)S(=O)(=O)c2ccccc21 (centres undefined), the Potency was “inactive”.
In the case of C[N+](C)(C)CC(O)CC(=O)[O-] (centres undefined), the Potency is reported as “inactive”.
For Cc1cccc(C)c1OCC(C)N (centres undefined), the Potency was “inactive”.
For CC1=NS(=O)(=O)c2cc(Cl)ccc2N1, the Potency was “inactive”.
For CC(C)NCC(O)c1ccc(NS(C)(=O)=O)cc1 (centres undefined), the Potency was “inactive”.
With CC[C@H]1OC(=O)[C@H](C)[C@@H](O[C@H]2C[C@@](C)(OC)[C@@H](O)[C@H](C)O2)[C@H](C)[C@@H](O[C@@H]2O[C@H](C)C[C@H](N(C)C)[C@H]2O)[C@](C)(OC)C[C@@H](C)C(=O)[C@H](C)[C@@H](O)[C@]1(C)O the Potency was “inactive”.
With CC[C@H]1OC(=O)[C@H](C)[C@@H](O[C@H]2C[C@@](C)(OC)[C@@H](O)[C@H](C)O2)[C@H](C)[C@@H](O[C@@H]2O[C@H](C)C[C@H](N(C)C)[C@H]2O)[C@](C)(O)C[C@@H](C)C(=O)[C@H](C)[C@@H](O)[C@]1(C)O the Potency was “inactive”.
With NCCCNCCSP(=O)(O)O the activity change, negative = cytotoxicity was -4.44% [at 8.39 µM].
In the case of NS(=O)(=O)c1cc2c(cc1Cl)NC(C(Cl)Cl)NS2(=O)=O (centres undefined), the Potency is reported as “inactive”.
In the case of CCOC(=O)[C@H](CCc1ccccc1)N[C@@H](C)C(=O)N1CCC[C@H]1C(=O)O, the Potency is reported as “inactive”.
With COC(=O)[C@@H]1[C@H]2C[C@H]3c4[nH]c5ccccc5c4CCN3C[C@@H]2CC[C@@H]1O the Potency was “inactive”.
In the case of Oc1cccc(O)c1O, the Potency is reported as “inactive”.
With COc1cc(C(=O)NC2CCCNC2)cc(OC)c1OC (centres undefined) the Potency was “inactive”.
In the case of CCN[C@@H]1C[C@H](N)[C@@H](OC2OC(CN)=CCC2N)[C@H](O)[C@H]1O[C@H]1OC[C@](C)(O)[C@H](NC)[C@H]1O (some centres undefined), the activity change, negative = cytotoxicity is reported as -5.32% [at 0.349 µM].
In the case of O=C(O)CCNC(=O)c1ccccc1, the Potency is reported as “inactive”.
In the case of CN1CCN(C(c2ccccc2)c2ccccc2)CC1, the Potency is reported as “inactive”.
In the case of CCCN(CCC)C(=O)C(CCC(=O)O)NC(=O)c1ccccc1 (centres undefined), the Potency is reported as “inactive”.
For CNS(=O)(=O)Cc1ccc2[nH]cc(CCN(C)C)c2c1, the Potency was “inactive”.
For CCN(CC)CCNC(=O)c1cc(S(C)(=O)=O)ccc1OC, the Potency was “inactive”.
For CCOC(=O)[C@H](CCc1ccccc1)N[C@@H](C)C(=O)N1[C@H](C(=O)O)C[C@@H]2CCC[C@@H]21, the Potency was “inactive”.
For Nc1ccc(S(=O)(=O)NC(=O)c2ccccc2)cc1, the Potency was “inactive”.
For CN1CCN(c2c(F)cc3c(=O)c(C(=O)O)cn(CCF)c3c2F)CC1, the Potency was “inactive”.
For CCn1cc(C(=O)O)c(=O)c2cnc(N3CCCC3)nc21, the activity change, negative = cytotoxicity was -0.789% [at 8.39 µM].
With CCn1cc(C(=O)O)c(=O)c2cc(F)c(N3CCNCC3)cc21 the Potency was “inactive”.
For Cc1[nH]cnc1CN1CCc2c(c3ccccc3n2C)C1=O, the Potency was “inactive”.
In the case of CC(C)(C)NCC(O)COc1cccc2c1C[C@H](O)[C@H](O)C2 (some centres undefined), the Potency is reported as “inactive”.
In the case of O=C(Oc1ccccc1C(=O)O)c1ccccc1O, the Potency is reported as “inactive”.
For C[n+]1ccccc1/C=N/O, the Potency was “inactive”.
In the case of CC12CCC(CC1=O)C2(C)C (centres undefined), the Potency is reported as “inactive”.
For COC(=O)CCc1ccc(OCC(O)CNC(C)C)cc1 (centres undefined), the Potency was “inactive”.
With NCCCCCC(=O)O the Potency was “inactive”.
For CCOc1cc(N)c(Cl)cc1C(=O)NCC1CN(Cc2ccc(F)cc2)CCO1 (centres undefined), the Potency was “inactive”.
With CCCc1nn(C)c2c(=O)[nH]c(-c3cc(S(=O)(=O)N4CCN(C)CC4)ccc3OCC)nc12 the Potency was “inactive”.
With Cc1ccc(S(=O)(=O)NC(=O)NN2CC3CCCC3C2)cc1 (centres undefined) the Potency was “inactive”.
